# Reference: ChEMBL document CHEMBL3988442, “University of Dundee, Small-Polar-MMV Screening Library” (2021)
# Among all 69,000 compounds or so, about 1,000 (1.4%) showed an effect of 50% or more. Many of the other results were omitted from the sample, so strong results are more common in it than they were.
# Test system: Leishmania donovani
# Assay: Leishmania intramacrophage assay
# Assay type: functional, organism-based
# Parameters: scale not given: in the data most compounds retested in dose-response had high values
smiles,measurement,setting,value
CC(C)n1cc(N2CC(C(=O)N3CCN(C)CC3)CC2=O)cn1 (stereo not drawn),Percent Effect,"30.3 µM, […]",26.64%
O=C(c1cncc(Br)c1)N1CCCc2ccc(F)cc21,Percent Effect,"30.3 µM, […]",14.67%
CCc1c(C)nn(CC(=O)NC(C(=O)O)c2c(C)n[nH]c2C)c1C (stereo not drawn),Percent Effect,"30.3 µM, […]",12.75%
Cc1ccc(CN(C)Cc2cc(C3CC3)[nH]n2)c(O)n1,Percent Effect,"30.3 µM, […]",5.894%
Cc1nn(C)cc1S(=O)(=O)N[C@@H]1CC[C@@H](n2ccnc2C)[C@@H]1O,Percent Effect,"30.3 µM, […]",-29.93%
CN1CCC/C1=N\S(=O)(=O)c1ccc(NC(=O)c2ccco2)cc1,Percent Effect,30 µM,-21.5%
CCNC(=O)[C@@H]1C[C@H](NC(=O)c2cncnc2C)CN1Cc1ccsc1,Percent Effect,"30.3 µM, […]",37.2%
CCNC(=O)[C@@H]1C[C@@H](NC(=O)c2cnc[nH]c2=O)CN1Cc1ccsc1,Percent Effect,"30.3 µM, […]",54.56%
CCNC(=O)[C@@H]1C[C@@H](NC(=O)c2cccnc2O)CN1Cc1ccsc1,Percent Effect,"30 µM, 30.03 µM",19.61%
CC(=O)Cn1ncc(N2CCOCC2)cc1=O,Percent Effect,"30.3 µM, […]",4.61%
Fc1ccc(CN2CCCC(c3cc4ncccc4[nH]3)C2)cc1 (stereo not drawn),Percent Effect,"30.3 µM, […]",-0.4017%
CC(=O)Nc1ccc(CN2CCCC(c3cc4ncccc4[nH]3)C2)cc1 (stereo not drawn),Percent Effect,"30.3 µM, […]",40.95%
CCOc1ccc(CN2CCCC(c3cc4ncccc4[nH]3)C2)cc1 (stereo not drawn),Percent Effect,"30.3 µM, […]",54.07%
O=C(CC1NC(N2CCc3ccccc32)=NC1=O)Nc1ccc(Cl)cc1 (stereo not drawn),Percent Effect,"30.3 µM, […]",9.68%
Cc1nc(O)cc(CCNc2nccc(CCC(F)(F)F)n2)n1,Percent Effect,"30.3 µM, […]",19.16%
CC(Cn1ccnc1)NC(=O)N1CCN(Cc2ccsc2)CC1 (stereo not drawn),Percent Effect,30 µM,56.49%
CC(Cn1cccn1)NC(=O)N1CCN(Cc2ccsc2)CC1 (stereo not drawn),Percent Effect,"30.3 µM, […]",0.9675%
CC(Cn1ccnc1)NC(=O)N1CCN(Cc2ccncc2)CC1 (stereo not drawn),Percent Effect,30 µM,-0.977%
CN1C(=O)CC(C(=O)O)C12CCN(c1ccc3c(n1)CCCC3)CC2 (stereo not drawn),Percent Effect,"30.3 µM, […]",21.03%
CCn1ncnc1C(C)NC(=O)C1CCN(C(C)C)CC1 (stereo not drawn),Percent Effect,"30 µM, 30.03 µM",5.618%
CCn1ncnc1C(C)NC(=O)C1CCN(C2CCCCC2)CC1 (stereo not drawn),Percent Effect,"30.3 µM, […]",10.97%
CCn1ncnc1C(C)NC(=O)C1CCN(C(=O)COC)CC1 (stereo not drawn),Percent Effect,"30 µM, 30.03 µM",54.19%
CC(=O)NC(C)(C)C(=O)Nc1ncc(Cc2ccc(C)c(F)c2)s1,Percent Effect,"30 µM, 30.03 µM",11.96%
Cc1nn(C)c(C)c1-c1ccnc(N(C)Cc2noc(C(C)C)n2)n1,Percent Effect,"30.3 µM, […]",46.51%
Cc1nn(C)cc1-c1ccnc(N(C)Cc2noc(C(C)C)n2)n1,Percent Effect,"30.3 µM, […]",19.89%
Cc1nn(C)c(C)c1-c1ccnc(N(C)Cc2nc(C(C)C)no2)n1,Percent Effect,"30.3 µM, […]",52.75%
CCc1nc(CN(C)C2CCN(CCC(=O)N3CCCCC3)C2)no1 (stereo not drawn),Percent Effect,"30.3 µM, […]",22.94%
Fc1cnc(N2CCn3cc(CNc4ccccn4)nc3C2)nc1.O=C(O)C(F)(F)F.O=C(O)C(F)(F)F,Percent Effect,"30 µM, 30.03 µM",-20.21%
O=C(O)C(F)(F)F.O=C(c1ccc[nH]1)N1CCn2cc(CN3CCCC3)nc2C1,Percent Effect,"30 µM, 30.03 µM",-3.456%
O=C(O)C(F)(F)F.O=C(c1ccc[nH]1)N1CCn2cc(Cn3cccn3)nc2C1,Percent Effect,"30.3 µM, […]",51.47%
O=C(Cc1ccc(F)cc1)N1CCn2cc(Cn3cccn3)nc2C1.O=C(O)C(F)(F)F,Percent Effect,"30 µM, 30.03 µM",-23.45%
Cc1nc(NCCSc2ccccn2)c2c(C)noc2n1,Percent Effect,"30.3 µM, […]",23.02%
CCOc1ccc(C(=O)CCC(=O)N(C)Cc2noc(C)n2)cc1C,Percent Effect,"30.3 µM, […]",4.933%
CCc1c(C)sc2c1c(N)nc(=O)n2CCN(C)C,Percent Effect,"30.3 µM, […]",-18.16%
COc1ccc(CN2C[C@@H](CN(C)C)[C@@H](CO)C2)cc1OC,Percent Effect,"30.3 µM, […]",51.5%
CC(Nc1ncnc2c1CCNC2)c1ccc2c(c1)CCCC2 (stereo not drawn),Percent Effect,"30.3 µM, […]",82.26%
Cc1cc(C)c2ncc(C#N)c(NC3CCN(CC(N)=O)CC3)c2c1,Percent Effect,"30.3 µM, […]",5.1%
Cc1ccc(Br)cc1NC(=O)NC1CCC2(C1)OCCO2 (stereo not drawn),Percent Effect,"30.3 µM, […]",23.67%
CC(CN1CCCC1=O)NC(=O)Nc1cccnc1-n1cccn1 (stereo not drawn),Percent Effect,"30.3 µM, […]",-2.319%
CCNC(=O)[C@@H]1C[C@@H](N)CN1Cc1ccc(Sc2ccc(C)cc2)o1,Percent Effect,"30.3 µM, […]",97.85%
Cc1cccc(-n2cnnc2CCCN2CCOCC2)c1,Percent Effect,"30.3 µM, […]",22.56%
COc1ncccc1C(=O)N1CCC(c2nc3c(C)cccc3[nH]2)CC1,Percent Effect,"30.3 µM, […]",-25.37%
COc1ccc(CC(=O)N2CCC[C@@H](N)[C@@H]2c2ccccc2F)cc1.Cl,Percent Effect,"30.3 µM, […]",50.59%
CC(C)Cc1cc(C(=O)NCCn2nc3ccccn3c2=O)[nH]n1,Percent Effect,"30.3 µM, […]",7.621%
Cc1cc(C)cc(C(=O)NCCS(=O)(=O)N2CCSCC2)c1,Percent Effect,"30.3 µM, […]",-32.85%
CN(C(=O)c1ccc(OCC(F)F)nc1)c1ccc2c(c1)CCO2,Percent Effect,"30.3 µM, […]",3.527%
CC1CCc2n[nH]c(C(=O)NCCCc3ccccn3)c2C1 (stereo not drawn),Percent Effect,"30.3 µM, […]",-2.29%
CCCn1nnnc1CN1Cc2ccccc2CC1c1nnc(C)o1 (stereo not drawn),Percent Effect,"30.3 µM, […]",14.94%
N#CC1(C(=O)N2CCOC(c3ccc(F)cc3)C2)CCCCC1 (stereo not drawn),Percent Effect,"30.3 µM, […]",33.91%
COCCN1C[C@H]2CC[C@@H]1CN(Cc1cc(=O)c3cc(C)ccc3[nH]1)C2,Percent Effect,"30.3 µM, […]",38.8%
CN(CCC#N)C(=O)CN1CCCN(Cc2noc(C3CC3)n2)CC1,Percent Effect,"30.3 µM, […]",25.2%
Cc1nc2c(NCC(C)N(C)c3ccccc3)ncnc2o1 (stereo not drawn),Percent Effect,"30.3 µM, […]",33.01%
OCc1c(Cl)ncn1-c1ccc(F)cc1,Percent Effect,"30.3 µM, […]",25.45%
